Measured values taken from the supplement of paper PMC7724964.

T1: VCL 1-259 Vinculin (domain begin residue: 1, domain end residue: 259), P18206
T1 chain: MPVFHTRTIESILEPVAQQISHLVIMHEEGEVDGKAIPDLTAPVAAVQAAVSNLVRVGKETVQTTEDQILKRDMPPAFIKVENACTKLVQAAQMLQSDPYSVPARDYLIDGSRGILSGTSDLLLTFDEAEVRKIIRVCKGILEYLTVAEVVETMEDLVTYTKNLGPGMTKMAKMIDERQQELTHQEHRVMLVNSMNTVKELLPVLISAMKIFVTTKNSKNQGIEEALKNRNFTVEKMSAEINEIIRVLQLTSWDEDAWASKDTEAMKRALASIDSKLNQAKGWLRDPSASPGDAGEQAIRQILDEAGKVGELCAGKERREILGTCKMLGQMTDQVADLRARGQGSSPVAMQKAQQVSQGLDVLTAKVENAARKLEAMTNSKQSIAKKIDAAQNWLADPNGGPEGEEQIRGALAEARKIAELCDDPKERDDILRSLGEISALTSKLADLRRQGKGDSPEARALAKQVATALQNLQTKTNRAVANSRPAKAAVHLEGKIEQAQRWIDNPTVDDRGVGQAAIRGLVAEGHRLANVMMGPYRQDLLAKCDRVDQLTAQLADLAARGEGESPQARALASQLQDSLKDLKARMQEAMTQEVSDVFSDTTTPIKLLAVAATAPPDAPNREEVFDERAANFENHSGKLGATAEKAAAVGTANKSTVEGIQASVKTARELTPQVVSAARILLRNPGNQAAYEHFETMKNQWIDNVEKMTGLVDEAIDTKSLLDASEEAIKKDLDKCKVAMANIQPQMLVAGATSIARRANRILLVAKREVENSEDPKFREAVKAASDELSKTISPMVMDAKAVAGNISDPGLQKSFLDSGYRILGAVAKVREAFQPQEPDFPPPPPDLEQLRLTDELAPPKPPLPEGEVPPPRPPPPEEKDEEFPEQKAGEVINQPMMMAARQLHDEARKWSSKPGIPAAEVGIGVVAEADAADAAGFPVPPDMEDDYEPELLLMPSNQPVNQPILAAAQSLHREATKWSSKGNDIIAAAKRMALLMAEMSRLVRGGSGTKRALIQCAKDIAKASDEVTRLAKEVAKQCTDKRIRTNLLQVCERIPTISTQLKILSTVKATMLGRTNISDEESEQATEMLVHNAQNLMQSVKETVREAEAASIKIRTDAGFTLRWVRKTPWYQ

T2: WDR74 1-387 WD40 (domain begin residue: 1, domain end residue: 387), Q6RFH5
T2 chain: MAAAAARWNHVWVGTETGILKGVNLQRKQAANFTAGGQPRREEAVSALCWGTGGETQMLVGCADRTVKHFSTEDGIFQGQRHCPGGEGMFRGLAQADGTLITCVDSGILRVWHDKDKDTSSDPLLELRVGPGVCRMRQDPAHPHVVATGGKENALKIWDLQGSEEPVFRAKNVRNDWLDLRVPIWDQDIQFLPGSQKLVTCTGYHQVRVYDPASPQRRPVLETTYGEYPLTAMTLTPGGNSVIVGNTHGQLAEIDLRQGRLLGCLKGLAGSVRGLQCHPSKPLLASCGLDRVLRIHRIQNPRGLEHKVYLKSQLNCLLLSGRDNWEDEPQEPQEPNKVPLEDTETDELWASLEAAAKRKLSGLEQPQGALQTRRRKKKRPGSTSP


The binders below were run against VASP 1-114 WH1 (domain begin residue: 1, domain end residue: 114), P50552 (assay: phage ELISA signal ratio (GST-PRM binding over GST background); higher = stronger binding of peptide-phage to the PRM).
How it was run: (§1)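 An M13 phage library with randomized hexadecapeptides on the gene-8 major coat protein, each peptide lacking cysteine and flanked by glycine, was selected for five rounds against human peptide recognition domains fused to the C-terminus of glutathione S-transferase (GST) and expressed in 96-well plates. Approximately 48 clones from rounds 4 and 5 went to phage ELISA. The reported value is the ELISA signal on the GST-domain fusion over the signal on GST alone, and positive clones were sequenced.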

VASP 1-114 WH1 (domain begin residue: 1, domain end residue: 114), P50552, sequence (P50552 whole entry, the tested form may be a part): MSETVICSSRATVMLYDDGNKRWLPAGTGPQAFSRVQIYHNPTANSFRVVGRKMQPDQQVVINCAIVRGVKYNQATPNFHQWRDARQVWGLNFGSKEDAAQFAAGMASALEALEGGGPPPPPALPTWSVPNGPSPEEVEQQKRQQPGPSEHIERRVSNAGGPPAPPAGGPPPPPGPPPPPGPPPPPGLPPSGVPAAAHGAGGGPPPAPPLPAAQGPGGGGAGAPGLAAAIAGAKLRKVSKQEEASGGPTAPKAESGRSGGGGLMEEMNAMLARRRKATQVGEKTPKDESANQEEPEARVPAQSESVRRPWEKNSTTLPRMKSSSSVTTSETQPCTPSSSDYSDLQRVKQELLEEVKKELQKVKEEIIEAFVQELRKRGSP

First: PAWPPWPAEAVWEATK
Second: DPYWVWPDLPHNVSHP
The “phage ELISA signal ratio” value of the first is lower: 12.3 for the first, 19.2 for the second.

First: STQKDNNWPLPPVMEE
Second: NLETWAWPPWPQEFND
The “phage ELISA signal ratio” value of the first is lower: 21.6 for the first, 23.3 for the second.

First: LDMFWPEPPMFNREIP
Second: NWDIWPDWPPTQSVMW
The “phage ELISA signal ratio” value of the first is higher: 24.9 for the first, 5.89 for the second.

WPPAPPTEQHRQMWAK was tested, and the “phage ELISA signal ratio” value was 7.1.

Molecular target: T1, VCL 1-259 Vinculin (domain begin …
Experiment: as above
How it was run: as §1

Compared with DNFENWIENWLLEYNG, LTGEIWDAEKVIHYVM is higher in “phage ELISA signal ratio” value: 9.78 for the first, 11.1 for the second.

Going from YWDAGEVMAQIIQSAH to FPQMWQSPDFWEDWLL, the “phage ELISA signal ratio” value rises from 11.9 to 12.6.

First: LDSFWDAENVIRSIMI
Second: FDTPLWEQAMWEALGE
The “phage ELISA signal ratio” value of the first is lower: 12.9 for the first, 13.2 for the second.

First: WPDDLDWGTWLETLPL
Second: LWDWTPETEQWFQEIV
The “phage ELISA signal ratio” value of the first is lower: 13.3 for the first, 13.5 for the second.

Compared with QMIEFWTEEEIMHWVH, HPQEWSAEEIMVGILY is higher in “phage ELISA signal ratio” value: 13.6 for the first, 14.1 for the second.

First: MPPWTEDAESWHMWLI
Second: NTVEWQDMEGHLLGIV
The “phage ELISA signal ratio” value of the first is lower: 14.8 for the first, 15.3 for the second.

Going from WWEQDQDWEEFVNAIE to APVVHDFDAYKMLMQL, the “phage ELISA signal ratio” value rises from 16.9 to 17.2.

Compared with VDDQEWPNMEMLLGIV, SDDWFFDLTHSIISTD is higher in “phage ELISA signal ratio” value: 17.4 for the first, 18.4 for the second.

Compared with TAHDWIDEWLVQAMLQ, HEIWETDWQWIIDQAY is higher in “phage ELISA signal ratio” value: 20.3 for the first, 20.4 for the second.

DNWYWEAWDAAFLTNG and WDPQADWQEQVQYWLV are the same in “phage ELISA signal ratio” value: 20.4 for the first, 20.4 for the second.

Compared with MMPTTEDGWEMWLAEL, WGSEDTQYWLEYVNSV is higher in “phage ELISA signal ratio” value: 21.4 for the first, 24.6 for the second.

The binders below were run against WDR5 20-334 WD40 (domain begin residue: 20, domain end residue: 334), P61964 in the same assay as above.
How it was run: as §1

First: RTEPYQWMKAAGFPTS
Second: VEFWWSDTSARTLPFK
The “phage ELISA signal ratio” value of the first is lower: 9.24 for the first, 9.42 for the second.

Going from NARTDAWWSQQSLQQH to RTEYLNWQEHRTVSKE, the “phage ELISA signal ratio” value rises from 9.86 to 11.

Going from EYHPRWGYIMAQASDS to RTDPEQYQRTMMVPRG, the “phage ELISA signal ratio” value rises from 11 to 12.1.

First: RTEPYVHQQPTPQAPA
Second: VPSLVMPQDQPVMVSR
The “phage ELISA signal ratio” value of the first is lower: 12.4 for the first, 12.8 for the second.

First: FELAGRWEPLMMYEWV
Second: AARTQWYLAAVAEQAP
The “phage ELISA signal ratio” value of the first is lower: 12.8 for the first, 12.9 for the second.

First: PEQERINRKTYQMVSR
Second: ETQDPPEVRQYTMVSR
The “phage ELISA signal ratio” value of the first is lower: 13 for the first, 13.8 for the second.

RWEPHAWQADQVEATK and SARTSHWVPMEWNHLQ are the same in “phage ELISA signal ratio” value: 14 for the first, 14 for the second.

Going from QQVFQDHSNHQMMISR to GAARTQGVEWHSQHSH, the “phage ELISA signal ratio” value rises from 14 to 14.9.

First: QRTMAWKSEDHLMPQS
Second: IKETAHMDERPKMISR
The “phage ELISA signal ratio” value of the first is lower: 14.9 for the first, 15.8 for the second.

First: QRTMAWKSENHLMPHS
Second: PRYKPHNRTEPVPLMA
The “phage ELISA signal ratio” value of the first is lower: 16.4 for the first, 18.7 for the second.

First: GRWVPVQDVPRFEIED
Second: KKPVPMRWEHTYTETM
The “phage ELISA signal ratio” value of the first is lower: 19 for the first, 20.2 for the second.

Compared with AARTHAQEYHKGIMAS, SARTGYDNYLKPSSQQ is higher in “phage ELISA signal ratio” value: 21.6 for the first, 22 for the second.

First: GRWVPWDQNVTTSDES
Second: SARSEPYPSTNFTWTH
The “phage ELISA signal ratio” value of the first is lower: 23.4 for the first, 25.7 for the second.

With ARTWYMHQQEAMADQK the “phage ELISA signal ratio” value was 26.3.

Molecular target: T2, WDR74 1-387 WD40 (domain begin residue: …
Experiment: as above
How it was run: as §1

For QIWSLWVEGMMYQPDN, the “phage ELISA signal ratio” value was 2.75.
